Results: PubChem BioAssay

What follows are compounds tested against PEG-3 (UniProt Q6IN02) (assay: Peg3 promoter luciferase inhibitors, potency, dose response, cell-based, HeLa, CREF/GAPDH counter-screen panel (AID 624167)). Details: CREF/GAPDH counter-screens; HeLa PEG-Prom luciferase reporter, overnight, run 2, dose range 1, at 100 µM (top of the series) unless noted.
Chain of PEG-3 (Q6IN02 whole entry, looked up): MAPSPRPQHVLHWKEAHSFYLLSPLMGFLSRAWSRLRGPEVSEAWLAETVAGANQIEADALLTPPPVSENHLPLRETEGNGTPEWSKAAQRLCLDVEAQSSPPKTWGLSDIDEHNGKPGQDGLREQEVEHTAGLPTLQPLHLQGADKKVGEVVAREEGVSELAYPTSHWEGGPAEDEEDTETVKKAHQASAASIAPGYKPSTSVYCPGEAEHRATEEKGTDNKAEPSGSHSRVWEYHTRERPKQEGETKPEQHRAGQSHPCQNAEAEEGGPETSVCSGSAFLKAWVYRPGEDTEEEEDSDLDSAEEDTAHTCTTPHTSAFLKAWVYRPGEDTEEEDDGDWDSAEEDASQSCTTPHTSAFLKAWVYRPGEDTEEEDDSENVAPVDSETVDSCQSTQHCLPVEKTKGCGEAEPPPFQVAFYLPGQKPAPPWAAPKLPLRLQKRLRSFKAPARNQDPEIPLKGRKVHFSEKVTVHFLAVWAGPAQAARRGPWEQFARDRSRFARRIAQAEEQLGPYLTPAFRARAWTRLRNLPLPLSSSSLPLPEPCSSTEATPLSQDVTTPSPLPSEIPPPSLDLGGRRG
Compound `O=C(O)c1ccc(CN2C(=O)c3cccc4c([N+](=O)[O-])ccc(c34)C2=O)cc1` has an inhibition of 100%.
With `CN[C@H]1C[C@H]2c3[nH]c4ccc(-c5ccc(OC)cc5)cc4c3CCN2C(=O)[C@H]1[C@H](C)O` the inhibition was 98.8%.
Work on `CCc1ccn2cc(-c3ccc4c(c3)OCO4)nc2c1` yielded an inhibition of 89.2%.
With `CN(C)c1ccc(/C=C/c2nc3ccccc3s2)cc1` the inhibition was 89.3%.
`CN(C)c1ccc(C=c2c3ccccc3n3c2cc(-c2ccccc2)[n+]3C)cc1` was tested, and the inhibition was 102%.
`Brc1ccc(N=Nc2ccc3ccccc3n2)cc1` was tested, and the inhibition was 94.5%.
With `CS(=O)(=O)c1ccc(-c2sc3ccccc3c2C#CCCO)cc1` the inhibition was 97.9%.
`CCCCC(=O)NC(c1ccccc1)c1ccc2cccnc2c1O` (stereo unspecified) showed an inhibition of 93.6%.
`O=C(N/N=C/c1c(O)ccc2ccccc12)c1ccc(CO)nc1` gave an inhibition of 60.4%.
Work on `Cc1cc(N2CCN(C)CC2)ccc1NC(=O)c1c2c(nc3ccccc13)CCN(Cc1ccccc1)C2` yielded an inhibition of 98.9%.
Compound `CN(C)c1ccc(/C=C(\C#N)c2ccccn2)cc1` has an inhibition of 84.6%.

These compounds were tested on Rat fibroblasts (CREF) in the same assay as above. Details: CREF/GAPDH counter-screens; run 1, dose range 1, at 100 µM (top of the series).
`O=C(Nc1ncc([N+](=O)[O-])s1)c1ccc2c(c1)OCO2` gave an inhibition of 91.5%.
Compound `Cc1oc(-c2ccc3c(c2)OCCO3)cc1C(=O)O` has an inhibition of 84.4%.
`COc1cc(/C=C2\SC(=Nc3ccccc3OC)NC2=O)ccc1O` was tested, and the inhibition was -38.3%.
For `COC(CNC(=O)c1ccc2c3c(onc13)-c1ccccc1C2=O)OC`, the inhibition was 98.9%.
`O=C(Nc1nc2cc3c(cc2s1)OCO3)C1=COCCO1` was tested, and the inhibition was 93.7%.
With `O=C(Nc1ccccc1C(=O)Nc1nnc(C(F)(F)F)s1)c1ccccc1` the inhibition was -3.72%.
`Cc1cc(C(=O)CN2C(=O)c3ccccc3S2(=O)=O)c(C)n1-c1ccccc1` was tested, and the inhibition was 90.6%.
With `CN=c1scc(-c2cccs2)n1/N=C/c1ccccc1O` the inhibition was 98.2%.
Compound `COCCCNC(=O)c1ccc(Cn2c(=O)c3ccccc3n(Cc3ccccc3C#N)c2=O)cc1` has an inhibition of 40.3%.
`Cc1cc(Br)ccc1NC(=O)CNC(=O)Cn1ncc(Cl)c(Cl)c1=O` was tested, and the inhibition was 48.9%.
In the case of `O=C(NC(=O)c1ccccc1)Nc1ccccn1`, the inhibition is reported as 95.3%.
`COc1ccc2c(c1)sc1nc(-c3ccccc3)cn12` was tested, and the inhibition was 98.8%.
In the case of `N=c1n(CC(=O)c2ccc([N+](=O)[O-])cc2)c2ccccc2n1Cc1ccc(Cl)cc1`, the inhibition is reported as 99.2%.
`O=C(O)c1cccc(COc2ccc(CO)cc2Cl)c1` showed an inhibition of 91.5%.
Compound `O=C(Nc1nc2ccccc2[nH]1)c1ccccc1F` has an inhibition of 98.8%.
`Cc1ccc(C(C[N+](=O)[O-])Sc2ccc(N)cc2)cc1` (stereo unspecified) showed an inhibition of 96.1%.
In the case of `COc1ccc(C(=O)NNC(=O)c2ccccn2)cc1`, the inhibition is reported as 100%.
`NC(Cc1ccc(F)cc1)c1csc(Nc2cc(Oc3ccccc3)ncn2)n1` (stereo unspecified) gave an inhibition of 95.3%.
Work on `Cc1nc(C)c(C(=O)N/N=C/c2cc(Br)ccc2O)s1` yielded an inhibition of 52.7%.
For `CC(=O)c1sc2c(c1OC(=O)c1ccc(Cl)cc1Cl)c(=O)n(-c1ccccc1)c(=S)n2-c1ccccc1`, the inhibition was 14.9%.
In the case of `CCN1C=CC(=C2C(=O)c3ccccc3C2=O)C=C1`, the inhibition is reported as 99.8%.
Compound `Cc1ccc(C(=O)Nc2nc3ccccc3[nH]2)cc1` has an inhibition of 99.2%.
With `O=C(Nc1nc2cc3c(cc2s1)OCCO3)C1=COCCO1` the inhibition was 95.3%.
Work on `CN(C)c1ccc(NC(=S)c2ccccn2)cc1` yielded an inhibition of 94.4%.
Compound `Cc1ccc(-c2nc(-c3ccccn3)no2)cc1Cl` has an inhibition of 99.3%.
`Cc1c([N+](=O)[O-])cc(N2C(=O)C=CC2=O)cc1[N+](=O)[O-]` gave an inhibition of 99.5%.
Work on `COc1cc(Nc2c3ccccc3nc3ccccc23)cc(OC)c1OC` yielded an inhibition of 92.9%.
Work on `S=C(NN=C(c1ccccc1)c1ccccn1)N(Cc1ccccn1)Cc1ccccn1` yielded an inhibition of 97.9%.
With `Cc1cccc(OCC(=O)NCC(=O)N/N=C/c2cc(Br)cc(Br)c2O)c1` the inhibition was 65.6%.
Compound `O=C(O)c1ccc(CN2C(=O)c3cccc4c([N+](=O)[O-])ccc(c34)C2=O)cc1` has an inhibition of 71.3%.
`CN[C@H]1C[C@H]2c3[nH]c4ccc(-c5ccc(OC)cc5)cc4c3CCN2C(=O)[C@H]1[C@H](C)O` was tested, and the inhibition was 96%.
Work on `CCc1ccn2cc(-c3ccc4c(c3)OCO4)nc2c1` yielded an inhibition of -17.6%.
Compound `CN(C)c1ccc(/C=C/c2nc3ccccc3s2)cc1` has an inhibition of 96.6%.
`CN(C)c1ccc(C=c2c3ccccc3n3c2cc(-c2ccccc2)[n+]3C)cc1` showed an inhibition of 101%.
With `Brc1ccc(N=Nc2ccc3ccccc3n2)cc1` the inhibition was 97.1%.
Work on `CS(=O)(=O)c1ccc(-c2sc3ccccc3c2C#CCCO)cc1` yielded an inhibition of 95.2%.
`CCCCC(=O)NC(c1ccccc1)c1ccc2cccnc2c1O` (stereo unspecified) was tested, and the inhibition was -26%.
Work on `O=C(N/N=C/c1c(O)ccc2ccccc12)c1ccc(CO)nc1` yielded an inhibition of 54%.
`Cc1cc(N2CCN(C)CC2)ccc1NC(=O)c1c2c(nc3ccccc13)CCN(Cc1ccccc1)C2` gave an inhibition of 99.4%.
`CN(C)c1ccc(/C=C(\C#N)c2ccccn2)cc1` showed an inhibition of 98.2%.

Each compound was assayed on Rat fibroblasts (CREF) in the same assay as above. Details: CREF/GAPDH counter-screens; run 2, dose range 1, at 100 µM (top of the series).
`O=C(Nc1ncc([N+](=O)[O-])s1)c1ccc2c(c1)OCO2` showed an inhibition of 91.7%.
Work on `Cc1oc(-c2ccc3c(c2)OCCO3)cc1C(=O)O` yielded an inhibition of 81.3%.
`COc1cc(/C=C2\SC(=Nc3ccccc3OC)NC2=O)ccc1O` was tested, and the inhibition was -20.9%.
`COC(CNC(=O)c1ccc2c3c(onc13)-c1ccccc1C2=O)OC` gave an inhibition of 100%.
`O=C(Nc1nc2cc3c(cc2s1)OCO3)C1=COCCO1` was tested, and the inhibition was 94%.
In the case of `O=C(Nc1ccccc1C(=O)Nc1nnc(C(F)(F)F)s1)c1ccccc1`, the inhibition is reported as 11.8%.
Work on `Cc1cc(C(=O)CN2C(=O)c3ccccc3S2(=O)=O)c(C)n1-c1ccccc1` yielded an inhibition of 89.8%.
In the case of `CN=c1scc(-c2cccs2)n1/N=C/c1ccccc1O`, the inhibition is reported as 97.1%.
For `COCCCNC(=O)c1ccc(Cn2c(=O)c3ccccc3n(Cc3ccccc3C#N)c2=O)cc1`, the inhibition was 38.4%.
`Cc1cc(Br)ccc1NC(=O)CNC(=O)Cn1ncc(Cl)c(Cl)c1=O` was tested, and the inhibition was 96.9%.
In the case of `O=C(NC(=O)c1ccccc1)Nc1ccccn1`, the inhibition is reported as 96.8%.
`COc1ccc2c(c1)sc1nc(-c3ccccc3)cn12` was tested, and the inhibition was 98.5%.
With `N=c1n(CC(=O)c2ccc([N+](=O)[O-])cc2)c2ccccc2n1Cc1ccc(Cl)cc1` the inhibition was 99.4%.
`O=C(O)c1cccc(COc2ccc(CO)cc2Cl)c1` showed an inhibition of 91.1%.
For `O=C(Nc1nc2ccccc2[nH]1)c1ccccc1F`, the inhibition was 99.2%.
In the case of `Cc1ccc(C(C[N+](=O)[O-])Sc2ccc(N)cc2)cc1` (stereo unspecified), the inhibition is reported as 96.3%.
Compound `COc1ccc(C(=O)NNC(=O)c2ccccn2)cc1` has an inhibition of 98.5%.
With `NC(Cc1ccc(F)cc1)c1csc(Nc2cc(Oc3ccccc3)ncn2)n1` (stereo unspecified) the inhibition was 94.1%.
`Cc1nc(C)c(C(=O)N/N=C/c2cc(Br)ccc2O)s1` gave an inhibition of 46.2%.
With `CC(=O)c1sc2c(c1OC(=O)c1ccc(Cl)cc1Cl)c(=O)n(-c1ccccc1)c(=S)n2-c1ccccc1` the inhibition was 61.6%.
Work on `CCN1C=CC(=C2C(=O)c3ccccc3C2=O)C=C1` yielded an inhibition of 101%.
Compound `Cc1ccc(C(=O)Nc2nc3ccccc3[nH]2)cc1` has an inhibition of 98.7%.
Work on `O=C(Nc1nc2cc3c(cc2s1)OCCO3)C1=COCCO1` yielded an inhibition of 97%.
Work on `CN(C)c1ccc(NC(=S)c2ccccn2)cc1` yielded an inhibition of 96.1%.
Compound `Cc1ccc(-c2nc(-c3ccccn3)no2)cc1Cl` has an inhibition of 99.4%.
`Cc1c([N+](=O)[O-])cc(N2C(=O)C=CC2=O)cc1[N+](=O)[O-]` showed an inhibition of 100%.
In the case of `COc1cc(Nc2c3ccccc3nc3ccccc23)cc(OC)c1OC`, the inhibition is reported as 72.1%.
In the case of `S=C(NN=C(c1ccccc1)c1ccccn1)N(Cc1ccccn1)Cc1ccccn1`, the inhibition is reported as 98%.
Compound `Cc1cccc(OCC(=O)NCC(=O)N/N=C/c2cc(Br)cc(Br)c2O)c1` has an inhibition of 74.7%.
`O=C(O)c1ccc(CN2C(=O)c3cccc4c([N+](=O)[O-])ccc(c34)C2=O)cc1` showed an inhibition of 98.6%.
With `CN[C@H]1C[C@H]2c3[nH]c4ccc(-c5ccc(OC)cc5)cc4c3CCN2C(=O)[C@H]1[C@H](C)O` the inhibition was 99.6%.
In the case of `CCc1ccn2cc(-c3ccc4c(c3)OCO4)nc2c1`, the inhibition is reported as 97.5%.
`CN(C)c1ccc(/C=C/c2nc3ccccc3s2)cc1` showed an inhibition of 94.9%.
Compound `CN(C)c1ccc(C=c2c3ccccc3n3c2cc(-c2ccccc2)[n+]3C)cc1` has an inhibition of 100%.
`Brc1ccc(N=Nc2ccc3ccccc3n2)cc1` was tested, and the inhibition was 96.3%.
`CS(=O)(=O)c1ccc(-c2sc3ccccc3c2C#CCCO)cc1` gave an inhibition of 95.7%.
`CCCCC(=O)NC(c1ccccc1)c1ccc2cccnc2c1O` (stereo unspecified) showed an inhibition of -7.89%.
`O=C(N/N=C/c1c(O)ccc2ccccc12)c1ccc(CO)nc1` gave an inhibition of 47.6%.
Work on `Cc1cc(N2CCN(C)CC2)ccc1NC(=O)c1c2c(nc3ccccc13)CCN(Cc1ccccc1)C2` yielded an inhibition of 99.8%.
For `CN(C)c1ccc(/C=C(\C#N)c2ccccn2)cc1`, the inhibition was 99%.
